This is an account of results in PubChem BioAssay (EPA / NIEHS).

One may read the AC50 as the concentration at which the activity in the assay is half-maximal.

Where “and” joins values, the source holds several entries; their conditions need not be identical. Equal values may be shown once. Where a structure was tested more than once in an assay, its records may differ in their call. Calls of active or inactive are those of the source. The calls were made as follows: active = hit-call score of the fitted dose curve at least 0.9, where 1 is the maximum; inactive = score below 0.9.

Assay [1] can be described thus: BSK_CASM3C_SRB: Viability Assessment in the BioMAP Diversity Plus: CASM3C Assay (AID 2283050).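 Also: total protein by SRB staining as cytotoxicity measure in parallel cultures; cells exposed to compound for 24 h.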 The following applies: primary human coronary artery smooth muscle cells.
Read-out in assay [2]: Thrombomodulin, THBD (gene 7056)
Description: BSK_CASM3C_Thrombomodulin: BioMAP Diversity Plus: CASM3C Assay for Thrombomodulin Biomarker Activity (AID 2283051).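 Also: thrombomodulin protein level measured by ELISA 24 h after dosing.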 The following applies: primary human coronary artery smooth muscle cells; actives raise or lower the signal.

Read-out in assay [3]: Tissue Factor, F3 (gene 2152)
As to the kind of experiment: BSK_CASM3C_TissueFactor: BioMAP Diversity Plus: CASM3C Assay for Tissue Factor Biomarker Activity (AID 2283052).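 Also: cell surface tissue factor protein level read by ELISA.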 The settings on record: primary human coronary artery smooth muscle cells; actives raise or lower the signal.

Read-out in assay [4]: Interferon-gamma inducible Protein 10 (IP10), CXCL10 (gene 3627)
As to the kind of experiment: BSK_hDFCGF_IP10: BioMAP Diversity Plus: hDFCGF Assay for Interferon-gamma inducible Protein 10 (IP10) Biomarker Activity (AID 2283053). The following applies: primary human foreskin fibroblasts; actives raise or lower the signal. In outline:
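ELISA quantification of IP-10 after a 24 h chemical exposure of human dermal foreskin fibroblast primary cultures. Both increases and decreases versus DMSO fitted.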

Read-out in assay [5]: Urokinase-type plasminogen activator receptor (uPAR), PLAUR (gene 5329)
Description: BSK_CASM3C_uPAR: BioMAP Diversity Plus: CASM3C Assay for Urokinase-type plasminogen activator receptor (uPAR) Biomarker Activity (AID 2283054).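 Also: cell-surface uPAR protein level quantified by ELISA.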 The settings on record: primary human coronary artery smooth muscle cells; actives raise or lower the signal.

Read-out in assay [6]: Vascular cell adhesion molecule 1 (VCAM1), VCAM1 (gene 7412)
Description: BSK_CASM3C_VCAM1: BioMAP Diversity Plus: CASM3C Assay for Vascular cell adhesion molecule 1 (VCAM1) Biomarker Activity (AID 2283055).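 Also: VCAM-1 protein level quantified by ELISA on the cells.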 The following applies: primary human coronary artery smooth muscle cells; actives raise or lower the signal.

Read-out in assay [7]: Collagen III, COL3A1 (gene 1281)
Description: BSK_hDFCGF_CollagenIII: BioMAP Diversity Plus: hDFCGF Assay for Collagen III Biomarker Activity (AID 2283056). The settings on record: primary human foreskin fibroblasts; actives raise or lower the signal. In outline: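 ELISA read-out of collagen III from human skin fibroblast cultures sampled 24 h post-dosing. Values were derived by bidirectional fitting relative to the DMSO vehicle control.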

Read-out in assay [8]: Epidermal growth factor receptor (EGFR), EGFR (gene 1956)
As to the kind of experiment: BSK_hDFCGF_EGFR: BioMAP Diversity Plus: hDFCGF Assay for Epidermal growth factor receptor (EGFR) Biomarker Activity (AID 2283057). The settings on record: primary human foreskin fibroblasts; actives raise or lower the signal. Put shortly:
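EGFR levels by ELISA in human dermal fibroblast cultures, 24 h post-treatment, fitted bidirectionally versus DMSO. Parallel wells stained with sulforhodamine B to detect overt cytotoxicity.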

Assay [9] can be described thus: BSK_hDFCGF_Proliferation: Cell Proliferation Assessment in the BioMAP Diversity Plus: hDFCGF Assay (AID 2283059).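 Also: curves fitted for both rise and fall of signal versus DMSO baseline.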 The settings on record: primary human foreskin fibroblasts. In outline: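 This proliferation readout used SRB total-protein staining of human foreskin fibroblasts […], normalized to DMSO with bidirectional curve fitting.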
Read-out in assay [10]: Macrophage colony-stimulating factor (MCSF), CSF1 (gene 1435)
As to the kind of experiment: BSK_hDFCGF_MCSF: BioMAP Diversity Plus: hDFCGF Assay for Macrophage colony-stimulating factor (MCSF) Biomarker Activity (AID 2283060). The settings on record: primary human foreskin fibroblasts; actives raise or lower the signal. Put shortly: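 Primary human foreskin fibroblasts dosed with chemical; 24 h later, M-CSF quantified by ELISA; curves fitted in both directions vs DMSO negative control.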

A short description of assay [11]: BSK_hDFCGF_SRB: Viability Assessment in the BioMAP Diversity Plus: hDFCGF Assay (AID 2283061).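 Also: cells exposed to compound for 24 h before the read.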 The settings on record: primary human foreskin fibroblasts. Put shortly: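 Readout is SRB absorbance at 560 nm, reflecting total protein in parallel cultures of human foreskin fibroblasts harvested 24 h after chemical dosing. Activity was fitted bidirectionally relative to DMSO.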

Read-out in assay [12]: TIMP metallopeptidase inhibitor 1 (TIMP1), TIMP1 (gene 7076)
Description: BSK_hDFCGF_TIMP1: BioMAP Diversity Plus: hDFCGF Assay for TIMP metallopeptidase inhibitor 1 (TIMP1) Biomarker Activity (AID 2283062). The settings on record: primary human foreskin fibroblasts; actives raise or lower the signal. Put shortly:
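Human skin fibroblasts (primary), hDFCGF system; compound exposure 24 h; TIMP-1 by ELISA; bidirectional fit vs DMSO negative control; overt cytotoxicity by SRB in parallel wells.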

Read-out in assay [13]: Monokine induced gamma interferon (MIG), CXCL9 (gene 4283)
Description: BSK_hDFCGF_MIG: BioMAP Diversity Plus: hDFCGF Assay for Monokine induced gamma interferon (MIG) Biomarker Activity (AID 2283063). The following applies: primary human foreskin fibroblasts; actives raise or lower the signal. In outline: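 Chemicals were added to primary human foreskin fibroblast cultures, which were sampled 24 h later. MIG levels were then quantified by ELISA and responses fitted in both directions relative to DMSO.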

Read-out in assay [14]: Matrix Metallopeptidase 1 (MMP1), MMP1 (gene 4312)
Description: BSK_hDFCGF_MMP1: BioMAP Diversity Plus: hDFCGF Assay for Matrix Metallopeptidase 1 (MMP1) Biomarker Activity (AID 2283064). The settings on record: primary human foreskin fibroblasts; actives raise or lower the signal. In outline:
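Human foreskin fibroblasts exposed to chemical for 24 h; MMP1 detected by ELISA, with DMSO as baseline for bidirectional fitting.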

Read-out in assay [15]: Vascular cell adhesion molecule 1 (VCAM1), VCAM1 (gene 7412)
As to the kind of experiment: BSK_hDFCGF_VCAM1: BioMAP Diversity Plus: hDFCGF Assay for Vascular cell adhesion molecule 1 (VCAM1) Biomarker Activity (AID 2283065).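 As to AC50: VCAM-1 protein level quantified by ELISA after 24 h chemical exposure.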 The following applies: primary human foreskin fibroblasts; actives raise or lower the signal. In outline: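 Human foreskin fibroblast primary cells, chemical exposure 24 h; VCAM-1 by ELISA; bidirectional fit, DMSO = negative control/baseline.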

Read-out in assay [16]: Plasminogen activator inhibitor-1 (PAI1), SERPINE1 (gene 5054)
Description: BSK_hDFCGF_PAI1: BioMAP Diversity Plus: hDFCGF Assay for Plasminogen activator inhibitor-1 (PAI1) Biomarker Activity (AID 2283066). The settings on record: primary human foreskin fibroblasts; actives raise or lower the signal. Put shortly:
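PAI-1 levels in human dermal foreskin fibroblasts were quantified by ELISA 24 h after dosing, with gain or loss analysed against DMSO. Overt cytotoxicity was checked by sulforhodamine B total-protein staining in parallel cultures.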

Read-out in assay [17]: Intercellular Adhesion Molecule 1 (ICAM1), ICAM1 (gene 3383)
As to the kind of experiment: BSK_KF3CT_ICAM1: BioMAP Diversity Plus: KF3CT Assay for Intercellular Adhesion Molecule 1 (ICAM1) Biomarker Activity (AID 2283067). The settings on record: primary human keratinocytes with fibroblasts; actives raise or lower the signal. In outline:
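ICAM-1 levels are measured by ELISA 24 h after dosing a primary human co-culture of keratinocytes and foreskin fibroblasts. Activity in either direction is fitted relative to DMSO vehicle.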

Read-out in assay [18]: Interferon-gamma inducible Protein 10 (IP10), CXCL10 (gene 3627)
As to the kind of experiment: BSK_KF3CT_IP10: BioMAP Diversity Plus: KF3CT Assay for Interferon-gamma inducible Protein 10 (IP10) Biomarker Activity (AID 2283068). The following applies: primary human keratinocytes with fibroblasts; actives raise or lower the signal. Put shortly: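 Signal is secreted/surface IP-10 by ELISA in a human primary skin co-culture of keratinocytes and foreskin fibroblasts, taken 24 h post-dosing; DMSO served as negative control.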

The nature of assay [19]: BSK_KF3CT_SRB: Viability Assessment in the BioMAP Diversity Plus: KF3CT Assay (AID 2283069).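 Also: read 24 h after compound addition; fitted for both signal gain and loss against DMSO baseline.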 The following applies: primary human keratinocytes with fibroblasts. In outline:
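Overt cytotoxicity is assessed as total protein by sulforhodamine B staining in parallel human skin co-cultures at 24 h after dosing. DMSO serves as negative control and baseline.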

Read-out in assay [20]: Interleukin-8 (IL8), CXCL8 (gene 3576)
Description: BSK_hDFCGF_IL8: BioMAP Diversity Plus: hDFCGF Assay for Interleukin-8 (IL8) Biomarker Activity (AID 2283058). The settings on record: primary human foreskin fibroblasts; actives raise or lower the signal. In outline: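 Cells used are human skin primary fibroblasts. Chemical is added, cultures run 24 h, then IL-8 is quantified by ELISA, and gain or loss versus DMSO control is fitted in both directions.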

Regarding `CN1COCN(Cc2cnc(Cl)s2)C1=N[N+](=O)[O-]`, the outcome in assay [1], in assay [2], in assay [3], in [4], in [5] and in [6] was inactive. For the same compound, the outcome in assay [7], in [8], in [9], in assay [10], in assay [11] and in [12] was inactive. In addition, the result in assay [13], in assay [14], in [15], in assay [16], in [17] and in assay [18] was inactive. Also, in [19], the result was inactive.

With `CN(C)[C@@H]1C(=O)C(C(N)=O)=C(O)[C@@]2(O)C(=O)C3=C(O)c4c(O)cccc4[C@@](C)(O)[C@H]3[C@H](O)[C@@H]12`, the outcome in [1], in assay [2], in assay [3], in assay [4], in assay [5] and in [6] was inactive. Also, the result in assay [8], in assay [9], in assay [10], in assay [11], in [12] and in assay [13] was inactive. For the same compound, the outcome in [14], in assay [15], in [16], in assay [17], in assay [18] and in [19] was inactive. Further, the AC50 in assay [4] is 29.9 µM (active); in [9], 19.6 µM (active) and 13.9 µM (active); in assay [10] it was 23.3 µM (active); in assay [13], 31.6 µM (active); in [15], 28.6 µM (active).

Take `Nc1c(Cl)cc([N+](=O)[O-])cc1Cl`: the result in assay [1], in assay [2], in assay [3], in assay [5], in assay [6] and in assay [7] was inactive. The outcome in [8], in [10], in assay [11], in assay [12], in assay [13] and in assay [15] was inactive. The outcome in [16], in [17], in assay [18] and in [19] was inactive. The concentration at half-maximal activity (AC50) in [4] was 3.97 µM (active); in [9], 27.6 µM (active); in [14], 4.71 µM (active).

In the case of `O=C(O)c1cc(Oc2ccc(C(F)(F)F)cc2Cl)ccc1[N+](=O)[O-]`, the outcome in assay [1], in assay [2], in assay [3], in assay [4], in assay [5] and in assay [6] was inactive. For the same compound, the result in assay [7], in assay [8], in assay [9], in assay [10], in [11] and in assay [12] was inactive. Besides, the result in [13], in assay [14], in assay [15], in [16], in [17] and in assay [18] was inactive. Besides, the result in assay [19] was inactive.

With `CCOP(=O)(NC(C)C)Oc1ccc(SC)c(C)c1` (centres undefined), the outcome in assay [1], in [2], in [3], in [4], in [5] and in assay [6] was inactive. Further, the outcome in [8], in [20], in assay [9], in [10], in assay [11] and in assay [12] was inactive. Also, the outcome in assay [13], in assay [14], in assay [15], in [16], in assay [17] and in assay [18] was inactive. For the same compound, in assay [19], the outcome was inactive.

As for `CC1=NNC(=O)N(/N=C/c2cccnc2)C1`, the result in assay [1], in assay [2], in assay [3], in assay [4], in assay [5] and in [6] was inactive. In addition, the outcome in assay [7], in [8], in assay [20], in assay [9], in [10] and in [11] was inactive. In addition, the result in [12], in assay [13], in [14], in assay [15], in assay [16] and in assay [17] was inactive. Further, the outcome in assay [18] and in [19] was inactive.
